Screens from PubChem BioAssay.
This is a sample that favours compounds with a hit; in the whole collection about 0.9% have one here.
RXFP1 antagonist: RXFP1 (human) relaxin receptor antagonism; HEK293-RXFP1, relaxin-stimulated cAMP HTRF, 30 min; hits give low values; activity change, negative = inhibition, % at 57.5 µM; actives 0.59% (n = 350,000); AID 1259400;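 active means activity change of -60% or lower, but not beyond a set lower limit; inconclusive means change between -60% and -40%, or beyond the set limit; inactive means change above -40%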
Target sequence (Q9HBX9 whole entry, looked up): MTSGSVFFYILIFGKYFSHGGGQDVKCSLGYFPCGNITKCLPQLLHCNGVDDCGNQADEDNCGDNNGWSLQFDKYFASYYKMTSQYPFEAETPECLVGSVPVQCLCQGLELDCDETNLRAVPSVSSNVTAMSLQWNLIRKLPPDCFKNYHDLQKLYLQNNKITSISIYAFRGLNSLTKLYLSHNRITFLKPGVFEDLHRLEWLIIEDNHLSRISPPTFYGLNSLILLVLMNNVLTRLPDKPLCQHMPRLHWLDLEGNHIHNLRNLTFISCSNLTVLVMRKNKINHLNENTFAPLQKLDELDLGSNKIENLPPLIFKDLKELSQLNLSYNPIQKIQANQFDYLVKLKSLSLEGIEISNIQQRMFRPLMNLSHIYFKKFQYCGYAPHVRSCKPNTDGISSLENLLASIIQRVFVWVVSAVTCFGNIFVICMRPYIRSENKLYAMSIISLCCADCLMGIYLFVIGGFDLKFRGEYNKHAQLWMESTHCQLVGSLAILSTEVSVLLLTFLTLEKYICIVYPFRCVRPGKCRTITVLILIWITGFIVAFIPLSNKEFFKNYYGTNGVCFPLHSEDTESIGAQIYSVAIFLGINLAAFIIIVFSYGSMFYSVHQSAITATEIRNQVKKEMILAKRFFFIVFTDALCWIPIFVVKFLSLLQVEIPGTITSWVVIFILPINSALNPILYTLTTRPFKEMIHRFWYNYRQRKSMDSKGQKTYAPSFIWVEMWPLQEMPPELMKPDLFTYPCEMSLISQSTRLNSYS
gsp antagonist: antagonists of gsp mutant (McCune-Albright syndrome). gsp-mutant cells, cAMP HTRF, 30 min. Potency, µM (series often up to 76.9 µM), hits mostly inhibitors. actives 0.4% (n = 340,000); calls by dose curve; cell line not stated here;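 further: intracellular cAMP measured with PDE inhibitor Ro 20-1724 present during compound exposure; nearly all actives have a fitted effect of over 65% in size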
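G418-selected cells were plated in DMEM/10% FBS for 16-24 h at 37C, then treated with compounds plus the PDE inhibitor […] (300 uM solution added) for 30 min at 37C. Intracellular cAMP was measured by HTRF after 30 min lysis at room temperature.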
RXFP1 agonist: agonists of human relaxin receptor RXFP1; Potency, µM (highest dose often 57.5 µM), usual class: activators; actives 0.3% (n = 370,000); HEK293T-RXFP1 cAMP TR-FRET, 30 min; response scale: percent of porcine relaxin response, buffer zero; Q9HBX9; active means well fitted activation curve with a large enough effect; inconclusive means small, poorly fitted or top-dose-only effect; further: nearly all actives have a fitted effect of over 60% in size
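HEK293T cells stably expressing RXFP1 were pretreated with the PDE4 inhibitor Ro 20174, exposed to compounds for 30 min at 37C, lysed, and cAMP was read by TR-FRET. Data normalized to buffer (basal) and 29 nM porcine relaxin (100%).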
gsp agonist: agonists of gsp mutant (McCune-Albright syndrome); Potency, µM (series often up to 76.9 µM), most hits filed as activators; actives 0.13% (n = 340,000); AID 624287; gsp mutant cells, cAMP HTRF, 30 min; active means well fitted activation curve with a large enough effect; inconclusive means small, poorly fitted or top-dose-only effect, or another doubt; inactive means no such curve, though single readings can be large or run the other way; cell line not stated here;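 further: phosphodiesterase inhibitor Ro 20-1724 added with compounds to block cAMP breakdown; nearly all actives have a fitted effect of over 60% in size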
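Cells stably selected in G418 were plated at 2000/well, grown 16-24 hr, then given compounds in DMSO with the PDE inhibitor […] (300 uM solution added) for 30 min at 37C; cAMP was read by HTRF.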
Large screens that a line does not name were inactive; ! = a repeat was not active.

CCc1cc(/C(Cc2ccccn2)=N\O)c(O)cc1O	gsp antagonist 35.5µM
CC(C)(C)c1cc(C=O)cc(C(C)(C)C)c1O	none (no result: gsp antagonist, RXFP1 agonist, gsp agonist)
Cc1ccc(C)c(OCCC(=O)OCC(=O)NCCNC(=O)COC(=O)CCOc2cc(C)ccc2C)c1	RXFP1 antagonist -62
COc1ccccc1N1CCN(S(=O)(=O)CCNC(=O)C(c2ccccc2)c2ccccc2)CC1	none (no result: gsp antagonist, gsp agonist)
COc1ccc(CC(=O)NCc2ccc3c(c2)CCN3C(=O)c2cccc(C)c2)cc1	RXFP1 antagonist -97 (no result: gsp antagonist, gsp agonist)
CCN=c1sc2ccccc2n1CC(O)COc1ccccc1 (centres undefined)	RXFP1 antagonist -67.9
CCCN1CCc2c(sc(NC(=O)CCS(=O)(=O)c3ccccc3)c2C(N)=O)C1	gsp agonist inconclusive
C=CCN(c1ccccc1)S(=O)(=O)c1ccc2c(c1)oc(=O)n2C	RXFP1 antagonist -77
CC(=O)OCC(=O)[C@@]1(O)[C@H](OC(C)=O)C[C@H]2[C@@H]3CCC4=CC(=O)C=C[C@]4(C)[C@@]3(F)[C@@H](O)C[C@@]21C	none (no result: gsp antagonist, RXFP1 agonist, gsp agonist)
CCOc1ccc(/C=C2\SC(=S)NC2=O)cc1OC	RXFP1 antagonist -72.9, gsp antagonist inconclusive
COc1ccccc1Cc1nc2ccccc2nc1SCC(=O)N(C)c1ccc(F)cc1	none (no result: gsp antagonist, gsp agonist)
CCOC(=O)CCC(=O)Nc1nnc2n1CCS2	none (no result: RXFP1 antagonist, gsp antagonist, gsp agonist)
CCC1(C(=O)O)NC(c2cc(OC)ccc2O)C2C(=O)N(Cc3ccccc3)C(=O)C21 (centres undefined)	none (no result: RXFP1 antagonist)
CCN(CC)CCCNC(=S)N1CCN(c2nc(-c3ccc(F)cc3)cs2)CC1	RXFP1 antagonist -74
CCC(C)S(=O)(=O)c1oc(-c2ccc(F)cc2)nc1S(=O)(=O)c1ccc(F)cc1 (centres undefined)	RXFP1 antagonist inconclusive (no result: gsp antagonist, gsp agonist)
COc1ccc(-c2nnc(SCC(=O)NC3CCCC3)nc2-c2ccc(OC)c(OC)c2)cc1OC	RXFP1 antagonist -70 (no result: gsp antagonist, gsp agonist)
O=C(Nc1ccc(OC(F)F)c(Cl)c1)Nc1ccc2c(c1)OCO2	gsp antagonist inconclusive
COc1ccc(CNC(=O)c2nc(S(=O)(=O)Cc3ccccc3)ncc2Cl)cc1	RXFP1 antagonist -119!, gsp antagonist inconclusive
CCc1c(-c2ccccc2)nc2ccccc2c1C(=O)NC(C)c1ccccc1 (centres undefined)	none (no result: gsp antagonist, gsp agonist)
COc1ccc(NC(=O)c2ccc(-c3nn(C)c(=O)c4ccccc34)cc2)cc1	none
COc1ccc(C2=NOC(Cn3nc(C(=O)NCc4ccco4)cc3-c3ccccc3)C2)cc1 (centres undefined)	gsp antagonist 31.6µM (no result: RXFP1 antagonist)
CC(=O)NCCNc1nc2c(-c3ccccc3)nnn2c2ccccc12	gsp agonist 22µM
COc1ccc(-c2csc(NC(=S)NC(=O)c3ccco3)n2)cc1	none
O=C(CS(=O)(=O)c1cccc2nsnc12)N1CCN(c2ccccc2F)CC1	none (no result: gsp antagonist, gsp agonist)
O=C(O)CCCCCN1C(=O)/C(=C\c2cn(-c3ccccc3)nc2-c2cccs2)SC1=S	gsp antagonist 35µM
O=C(O)c1ccccc1NS(=O)(=O)c1ccc(NN=Cc2cccc(Cl)c2)c([N+](=O)[O-])c1	RXFP1 antagonist -68.4 (no result: RXFP1 agonist)
Cc1ccc2nc(SCC(=O)Nc3ccc(Cl)cc3)nc(=O)n2c1	none
COc1ccc(Nc2nc(N3CCCCC3)c3ccccc3n2)cc1	RXFP1 antagonist -65.6
O=c1oc2ccccc2c(Nc2ccc(Cl)cc2)c1[N+](=O)[O-]	gsp antagonist 28µM
CCCCN1C(=O)C2C(c3ccc(OC)cc3O)NC(CC(C)C)(C(=O)O)C2C1=O (centres undefined)	gsp antagonist 8.91µM (no result: RXFP1 antagonist)
O=C(Nc1nc(-c2cccnc2)cs1)c1cccc([N+](=O)[O-])c1	none
CCOC(=O)c1c(C)n(-c2ccc(C)cc2)c2ccc(OCC(O)CN3CCN(C)CC3)cc12 (centres undefined)	RXFP1 antagonist -86.1
O=C(CCN1C(=O)c2ccccc2Sc2ncccc21)Nc1ccc(F)cc1F	none (no result: gsp antagonist, gsp agonist)
Clc1ccc(-c2noc(CSc3nnc(-c4ccncc4)n3-c3ccccc3)n2)cc1	gsp antagonist 32µM
O=C(Nc1ccc2snnc2c1)Nc1cccc2ccccc12	gsp antagonist 50µM
Clc1ccc(C(Cn2ccnc2)OCc2ccc(Sc3ccccc3)cc2)c(Cl)c1 (centres undefined)	none (no result: gsp antagonist, RXFP1 agonist, gsp agonist)
CC(=O)c1ccc(NC(=O)COCc2cc(-c3ccc(F)cc3)on2)cc1	none (no result: gsp antagonist, gsp agonist)
CC(C)(C)OC(=O)CNC(=O)c1[nH]cnc1C(=O)NCCCCCNC(=O)OC(C)(C)C	gsp antagonist 35µM (no result: RXFP1 antagonist)
O=C(NNc1cc(N2CCOCC2)nc(N2CCOCC2)n1)c1ccc(Cl)c(Cl)c1	gsp agonist inconclusive
S=c1nc(NCc2ccc3c(c2)OCO3)c2ccccc2[nH]1	gsp antagonist inconclusive
O=C(Nc1cc(S(=O)(=O)N2CCOCC2)ccc1O)c1ccc(S(=O)(=O)N2CCCCC2)cc1	gsp antagonist 8.9µM (no result: RXFP1 agonist)
O=C(C1=C(O)C(=O)N(CCCN2CCOCC2)C1c1ccc(Cl)cc1)c1cc2ccccc2o1 (centres undefined)	gsp agonist 11µM
OC[C@H]1O[C@H](O[C@]2(CCl)O[C@H](CCl)[C@@H](O)[C@@H]2O)[C@H](O)[C@@H](O)[C@H]1Cl	none (no result: gsp antagonist, RXFP1 agonist, gsp agonist)
Cc1cc(N2C(=O)C(O)=C(C(=O)c3cc4ccccc4o3)C2c2ccc(Br)cc2)no1 (centres undefined)	RXFP1 agonist 22.4µM, gsp agonist 3.55µM
O=C(O)c1ccccc1NS(=O)(=O)c1ccc(N/N=C/c2ccc(O)c(O)c2)c([N+](=O)[O-])c1	none (no result: RXFP1 agonist)
Cn1c(SCc2ccccc2)nccc1=O	none (no result: RXFP1 agonist)
COc1ccc(/C=C/C(=O)NNC(=O)c2cc(C)oc2C)cc1	RXFP1 antagonist -62
C/C(=N\Nc1cc(C)nc(-c2ccccc2O)n1)c1ccccc1	none
COc1ccc(CCNc2oc(COc3ccc(Br)cc3)nc2C#N)cc1OC	RXFP1 antagonist -62, gsp antagonist 40µM
CC1(C)CC2(CC(c3ccc(F)cc3)c3ccc(O)cc3O2)NC(=S)N1 (centres undefined)	none
CCOC(=O)c1sc2nc(C)nc(SCC(=O)N(C)C3CCS(=O)(=O)C3)c2c1C (centres undefined)	gsp agonist 15.8µM
CCC1=C(c2ccc(C)cc2)S(=O)(=O)N=C1N1CCC(C(=O)NCc2ccc(N(C)C)cc2)CC1	none (no result: gsp antagonist, gsp agonist)
CCN(C(=O)COC(=O)c1ccc2[nH]c(C)c(C)c2c1)c1c(N)n(Cc2ccccc2)c(=O)[nH]c1=O	none (no result: RXFP1 agonist)
O=C(Cc1ccc(Br)c2ccccc12)N/N=C/c1ccccn1	RXFP1 antagonist inconclusive, gsp antagonist 25µM
CC(C)CCN1CCN(Cc2cccn2-c2cccnc2)CC1CCO (centres undefined)	none
C[C@H](CO)N1C[C@H](C)[C@@H](CN(C)Cc2ccc(-c3ccccc3)cc2)Oc2c(NS(=O)(=O)c3cn(C)cn3)cccc2C1=O	none (no result: RXFP1 antagonist, RXFP1 agonist, gsp agonist)
COc1ccc(OCC(O)CN(CCO)CC(O)Cn2ccc3ccccc32)cc1 (centres undefined)	RXFP1 antagonist -64
COc1ccc(CNC(=O)c2cccn2-c2nnc(N3CCCCC3)s2)c(OC)c1	none (no result: gsp antagonist, gsp agonist)
Cc1ccc(CN(Cc2ccco2)C(=O)COc2ccc(Cl)cc2)o1	RXFP1 antagonist -68.9 (no result: gsp antagonist, gsp agonist)
